The source of these data is PubChem BioAssay (NCATS).

Inconclusive results are not listed. The source made the active and inactive calls. Unless noted, the call rests on the fitted dose curve; in most records, active means well fitted curve in the direction sought with a large enough effect; inconclusive means small, poorly fitted or top-dose-only effect, or another doubt; inactive means no such curve, though single readings can be large; an effect the other way counts as inactive or inconclusive.

Test [1] is described as follows: qHTS for differential inhibitors of proliferation of Plasmodium falciparum line HB3 (AID 1886).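 Further: parasites grown with compound for 72 h before SYBR Green readout.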 Further: potency means the concentration at half of the fitted maximal effect. Particulars: Potency: Plasmodium falciparum HB3 proliferation inhibition.
A short description of test [2]: qHTS Assay for Modulators of Human Peripheral Myelin Protein 22 (PMP22) Expression/Activity (AID 1967; active means well fitted curve in the direction sought with a large enough effect in the signal ratio; the % refers to the signal ratio). Summed up: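 Readout is the corrected green/red luminescence ratio after 24 h compound exposure, normalised to untreated cells (0%). Engineered MSC80 mouse Schwann cells express green luciferase from the mouse Pmp22 promoter and red luciferase from EF-alpha as internal control.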

The target of test [3] is Ferritin light chain (Equus caballus) (UniProt P02791). Briefly: qHTS Validation Assay for Identification of Novel General Anesthetics (AID 2323). Further: series mostly up to about 77 µM. Summed up: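 Competitive displacement of the profluorescent anesthetic 1-AMA (50% saturated, PBS) from 10 uM apoferritin, 10 min, room temperature. Activity is normalized 380/535 nm fluorescence; concentration-response fitted with a four-parameter Hill equation.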

Test [4] can be described thus: Cytometric Cell-Based qHTS for Inhibitors of the mTORC1 Signaling Pathway in MEF (Tsc2-/-, p53-/-) Cells (AID 2660).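 Further: percent of cells above a phospho-rpS6 to PI ratio cutoff in each well; series mostly up to about 38 µM.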 Summed up: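 Immunofluorescence qHTS of rpS6 Ser235/236 phosphorylation: MEFs (Tsc2-/-, p53-/-) treated 24 h, 37 C, in DMEM + 10% FBS. Alexa-488 signal normalized to PI count, referenced to rapamycin (7.5 nM) and DMSO; PI cell number recorded for viability.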

The nature of test [5]: High Content Imaging Cell-Based qHTS for Inhibitors of the mTORC1 Signaling Pathway in MEF (Tsc2-/-, p53-/-) Cells (AID 2666). Summed up: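 Phospho-rpS6 (Ser235/236) immunofluorescence, normalized and scored as % positive cells using rapamycin and DMSO controls, was read in empty-vector Tsc2-/-, p53-/- MEFs after 24 h compound exposure at 37 C; propidium iodide counted cells.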

Test [6] is described as follows: High Content Imaging Cell-Based qHTS for Inhibitors of the mTORC1 Signaling Pathway in MEF Cells (AID 2667).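 Further: Tsc2-/- p53-/- MEFs stably re-expressing wild-type Tsc2 exposed 24 h; series mostly up to about 38 µM.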 Summed up:
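WT MEFs (Tsc2-/-, p53-/- re-expressing Tsc2), in DMEM + 10% FBS, were treated with compound for 24 h at 37 C. Cells were then fixed and stained for phospho-rpS6 Ser235/236 with propidium iodide as cell count. Values are % positive cells, with thresholds set against rapamycin-treated cells.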

Test [7] in a line: Cytometry Cell-Based qHTS for Inhibitors of the mTORC1 Signaling Pathway in MEF cells (AID 2668).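 Further: Tsc2-/- p53-/- mouse embryonic fibroblasts stably re-expressing wild-type Tsc2; percent cells positive for phospho-rpS6 Ser235/236 relative to propidium iodide stain; series mostly up to about 38 µM.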 Summed up:
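Phospho-rpS6 (Ser235/236) immunofluorescence over PI signal, scored as % positive cells using thresholds from 7.5 nM rapamycin and DMSO wells, after 24 h compound exposure of WT-Tsc2-rescued Tsc2-/-, p53-/- MEFs. PI cell count recorded for viability.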

Test [8] can be described thus: Validation screen for small molecules that induce DNA re-replication in MCF 10A normal breast cells (AID 463097). Further: nearly all actives have a fitted effect of over 60% in size. Summed up: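 Read-out is Hoechst total nuclear intensity by fluorescence scanning imager, flagging increased high-DNA-content nuclei. Compounds were incubated with MCF 10A cells for 48 hr (37 C, 5% CO2) before 40 min staining.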
Test [9] addresses Ubiquitin carboxyl-terminal hydrolase 2 (Homo sapiens) (UniProt O75604). The experiment in a line: qHTS Validation Assay for Inhibitors of Ubiquitin-specific Protease USP2a Using CHOP2 as the Reporter (AID 463106). Summed up:
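USP2 core (10 nM final) was preincubated with compound 30 min at RT in pH 8.0 Tris/CaCl2/beta-ME/CHAPS buffer. Ub-CHOP2 and reporter substrate (25 nM final each) were then added, with fluorescence (Ex 485/Em 531) read after 60 min. Data were normalized to NEM full inhibition and fitted to concentration-response curves.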

Test [10] has as its target DNA polymerase III PolC-type (Bacillus subtilis (strain 168)) (UniProt P13267). The experiment in a line: qHTS Validation Assay for the Inhibitors of DNA Replication in Gram-Positive Bacteria (AID 485295).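 Further: reconstituted holoenzyme with PolC plus beta clamp SSB and primase; PicoGreen fluorescence of double-stranded DNA made on primed circular M13 template; series mostly up to about 57 µM.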 Summed up:
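Double-stranded DNA product detected by PicoGreen fluorescence after EDTA quench. Compound incubated with B. subtilis holoenzyme (PolC, beta subunit, SSB, primase) before substrate addition; primed replication of M13Gori with dNTPs and NTPs at room temperature; DMSO defines 0% inhibition.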

For test [11], the target named is Tumor susceptibility gene 101 protein (Homo sapiens) (UniProt Q99816). The experiment in a line: qHTS Validation Assay for Iinhibitors of HIV-1 Budding by Blocking the Interaction of PTAP/TSG101 (AID 485342; calls by dose curve). Summed up: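 Fluorescence polarization of 50 nM FITC-PTAP peptide bound to 10 uM Tsg101 binding domain was read after 20 min room-temperature incubation with compounds, in 10 mM HEPES pH 7.5, 0.15 M NaCl, 0.01% Tween 20.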
Chain of Tumor susceptibility gene 101 protein (Homo sapiens) (Q99816 whole entry, looked up, the tested form may be a part): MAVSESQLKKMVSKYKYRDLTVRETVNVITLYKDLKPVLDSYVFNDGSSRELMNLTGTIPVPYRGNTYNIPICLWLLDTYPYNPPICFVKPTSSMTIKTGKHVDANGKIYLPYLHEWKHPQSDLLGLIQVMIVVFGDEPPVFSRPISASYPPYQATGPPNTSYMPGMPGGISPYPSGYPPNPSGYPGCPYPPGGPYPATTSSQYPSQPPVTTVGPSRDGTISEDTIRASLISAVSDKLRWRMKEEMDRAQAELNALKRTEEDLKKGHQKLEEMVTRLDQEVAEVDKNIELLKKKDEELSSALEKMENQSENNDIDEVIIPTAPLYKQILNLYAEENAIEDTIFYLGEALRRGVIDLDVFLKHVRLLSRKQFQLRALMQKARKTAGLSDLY

Test [12] in a line: qHTS Validation Assay to Find Inhibitors of Chronic Active B-Cell Receptor Signaling (AID 485345; active means well fitted curve in the direction sought with a large enough effect in the main read-out, with a control signal flat, not every such curve was filed as active). Summed up: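 TMD8 ABC-DLBCL cells stably carrying doxycycline-inducible IkappaBalpha–green luciferase fusion plus unfused red luciferase; compounds 46 uM to 3 nM, 4 h at 37C with doxycycline. Corrected green/red luminescence ratio normalized to 10 uM MG-132 and basal cell wells; curves fitted.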

Test [13] addresses Beta-2 adrenergic receptor (Homo sapiens) (UniProt P07550). Briefly: qHTS validation assay of beta-arrestin-biased ligands of beta2-adrenergic receptor (AID 485366). Summed up: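 Arrestin-recruitment (Tango) reporter: ligand-bound beta2-AR recruits beta-arrestin, releasing tTA, which upregulates luciferase. Titrations of up to 46 microM incubated 18 hr at 37 degrees C before luminescent readout.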

Test [14] concerns the target ATP-dependent 6-phosphofructokinase (Trypanosoma brucei brucei) (UniProt O15648). Briefly: qHTS Validation Assay to Find Inhibitors of T. brucei phosphofructokinase (AID 485368). Particulars: outcome: dose series up to 57.5 µM. Summed up:
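Steps: substrate mix (0.5 mM F6P, 0.1 mM ATP, MgCl2, TEA pH 8.0); compound; 1.25 nM T. brucei PFK; 45 min RT; ATP depletion 10 min; ADP-to-ATP detection 10 min; luminescence read; curve fitting and classification.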

Test [15] is described as follows: Quantitative high throughput screen for delayed death inhibitors of the malarial parasite plastid, 96 hour incubation (AID 488745). Further: nearly all actives have a fitted effect of over 70% in size. Further: potency means the concentration at half of the fitted maximal effect. Summed up:
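Growth of reporter-bearing P. falciparum in red cells is measured after 96 h with compound, covering two erythrocytic cycles. Luminescence from the integrated luciferase serves as the growth signal.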

Test [16] in a line: Quantitative high throughput screen for delayed death inhibitors of the malarial parasite plastid, 48 hour incubation (AID 488752). Further: nearly all actives have a fitted effect of over 65% in size. Further: potency means the concentration at half of the fitted maximal effect. Summed up:
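One parasite generation (48 h, 37 C, 5% CO2) of luciferase-reporter P. falciparum in erythrocytes is run with test compound; decreased luminescence indicates inhibited growth.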

For test [17], the target named is Thioredoxin reductase 1, cytoplasmic (Rattus norvegicus) (UniProt O89049). The experiment in a line: qHTS Assay for Substrates of Mammalian Selenoprotein Thioredoxin Reductase 1 (TrxR1) (AID 488772).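 Further: NADPH fluorescence in the first read after selenite addition and not the 8 min delta; series mostly up to about 57 µM; a drop in NADPH fluorescence below the no-compound background marks a TrxR1 substrate.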 Summed up:
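Quantitative HTS in Tris-HCl buffer at pH 7.5 with EDTA and Tween-20, using rat TrxR1, 400 uM NADPH and 400 uM selenite (final). A fall in initial NADPH fluorescence relative to background marked substrate behaviour.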

For test [18], the target named is RecQ-like DNA helicase BLM (Homo sapiens) (UniProt P54132). The experiment in a line: qHTS Validation Assay for Inhibitors of Bloom's syndrome helicase (BLM) (AID 2364). Summed up: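 50 nM BLM preincubated 15 min at room temperature with compound in pH 8.0 Tris buffer containing 2.5 ug/ml poly(dI-dC); started with 200 nM TAMRA/BHQ-2 forked duplex and 2 mM ATP (final). Unwinding read as TAMRA fluorescence increase, two reads 2 h apart.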
Chain of RecQ-like DNA helicase BLM (Homo sapiens) (P54132 whole entry, looked up): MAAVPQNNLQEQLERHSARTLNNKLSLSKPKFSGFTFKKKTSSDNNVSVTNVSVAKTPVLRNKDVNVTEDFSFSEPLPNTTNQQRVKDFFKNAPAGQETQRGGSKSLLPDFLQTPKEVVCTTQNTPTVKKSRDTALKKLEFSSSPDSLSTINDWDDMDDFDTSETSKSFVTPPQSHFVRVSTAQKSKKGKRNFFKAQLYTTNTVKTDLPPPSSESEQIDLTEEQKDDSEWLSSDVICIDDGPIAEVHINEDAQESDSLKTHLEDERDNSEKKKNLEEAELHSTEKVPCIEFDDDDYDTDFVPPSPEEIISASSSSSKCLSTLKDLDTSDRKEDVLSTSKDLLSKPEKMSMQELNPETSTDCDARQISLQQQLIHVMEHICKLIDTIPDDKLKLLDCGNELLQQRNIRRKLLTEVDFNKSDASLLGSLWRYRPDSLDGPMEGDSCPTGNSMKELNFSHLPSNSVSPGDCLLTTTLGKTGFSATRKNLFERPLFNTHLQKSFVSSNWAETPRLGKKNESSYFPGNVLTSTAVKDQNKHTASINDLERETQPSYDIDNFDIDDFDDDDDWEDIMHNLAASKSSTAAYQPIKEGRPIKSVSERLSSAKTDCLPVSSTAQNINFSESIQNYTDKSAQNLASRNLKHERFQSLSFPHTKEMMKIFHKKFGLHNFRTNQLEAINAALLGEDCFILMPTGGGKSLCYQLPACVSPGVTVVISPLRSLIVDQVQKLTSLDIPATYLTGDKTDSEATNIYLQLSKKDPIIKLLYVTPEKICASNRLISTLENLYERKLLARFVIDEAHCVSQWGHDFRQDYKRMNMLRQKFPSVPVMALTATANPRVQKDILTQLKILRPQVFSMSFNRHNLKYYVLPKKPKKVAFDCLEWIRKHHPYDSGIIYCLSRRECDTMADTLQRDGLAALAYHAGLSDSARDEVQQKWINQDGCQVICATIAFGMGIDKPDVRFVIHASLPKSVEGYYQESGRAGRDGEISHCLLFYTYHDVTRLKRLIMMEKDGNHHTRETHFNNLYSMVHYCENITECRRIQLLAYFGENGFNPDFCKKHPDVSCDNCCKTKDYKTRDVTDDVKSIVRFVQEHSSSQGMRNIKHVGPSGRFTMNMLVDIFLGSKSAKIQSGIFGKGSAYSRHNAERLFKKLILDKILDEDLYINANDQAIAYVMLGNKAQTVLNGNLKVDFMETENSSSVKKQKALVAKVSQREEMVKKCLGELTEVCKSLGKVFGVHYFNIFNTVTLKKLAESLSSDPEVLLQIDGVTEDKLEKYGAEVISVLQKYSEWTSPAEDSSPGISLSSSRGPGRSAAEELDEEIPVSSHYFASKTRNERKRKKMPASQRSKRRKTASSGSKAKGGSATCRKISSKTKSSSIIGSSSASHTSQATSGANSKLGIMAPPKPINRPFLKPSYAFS

The target of test [19] is ATP-dependent DNA helicase Q1 (Homo sapiens) (UniProt P46063). The experiment in a line: qHTS Validation Assay for Inhibitors of RecQ-Like Dna Helicase 1 (RECQ1) (AID 2353). Summed up:
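50 nM RECQ1T1 preincubated 15 min with compound in Tris pH 8.0 buffer with MgCl2, DTT, Tween-20 and 2.5 ug/ml poly(dI-dC); started with 200 nM TAMRA/BHQ-2 forked duplex and 2 mM ATP. Unwinding read as fluorescence (525/598 nm), two reads 2 h apart.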

Chain of Beta-2 adrenergic receptor (Homo sapiens) (P07550 whole entry, looked up): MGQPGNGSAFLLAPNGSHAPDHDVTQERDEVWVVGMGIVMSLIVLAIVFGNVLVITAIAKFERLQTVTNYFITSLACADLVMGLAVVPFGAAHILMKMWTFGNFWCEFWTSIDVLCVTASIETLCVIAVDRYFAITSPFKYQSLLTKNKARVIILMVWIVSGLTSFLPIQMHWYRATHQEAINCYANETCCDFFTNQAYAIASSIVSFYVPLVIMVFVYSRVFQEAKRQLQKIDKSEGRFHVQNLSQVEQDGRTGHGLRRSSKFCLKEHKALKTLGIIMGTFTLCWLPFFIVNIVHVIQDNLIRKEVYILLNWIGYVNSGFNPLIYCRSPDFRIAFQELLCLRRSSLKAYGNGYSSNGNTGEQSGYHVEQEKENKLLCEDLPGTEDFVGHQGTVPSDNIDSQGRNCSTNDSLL
Chain of DNA polymerase III PolC-type (Bacillus subtilis (strain 168)) (P13267 whole entry, looked up): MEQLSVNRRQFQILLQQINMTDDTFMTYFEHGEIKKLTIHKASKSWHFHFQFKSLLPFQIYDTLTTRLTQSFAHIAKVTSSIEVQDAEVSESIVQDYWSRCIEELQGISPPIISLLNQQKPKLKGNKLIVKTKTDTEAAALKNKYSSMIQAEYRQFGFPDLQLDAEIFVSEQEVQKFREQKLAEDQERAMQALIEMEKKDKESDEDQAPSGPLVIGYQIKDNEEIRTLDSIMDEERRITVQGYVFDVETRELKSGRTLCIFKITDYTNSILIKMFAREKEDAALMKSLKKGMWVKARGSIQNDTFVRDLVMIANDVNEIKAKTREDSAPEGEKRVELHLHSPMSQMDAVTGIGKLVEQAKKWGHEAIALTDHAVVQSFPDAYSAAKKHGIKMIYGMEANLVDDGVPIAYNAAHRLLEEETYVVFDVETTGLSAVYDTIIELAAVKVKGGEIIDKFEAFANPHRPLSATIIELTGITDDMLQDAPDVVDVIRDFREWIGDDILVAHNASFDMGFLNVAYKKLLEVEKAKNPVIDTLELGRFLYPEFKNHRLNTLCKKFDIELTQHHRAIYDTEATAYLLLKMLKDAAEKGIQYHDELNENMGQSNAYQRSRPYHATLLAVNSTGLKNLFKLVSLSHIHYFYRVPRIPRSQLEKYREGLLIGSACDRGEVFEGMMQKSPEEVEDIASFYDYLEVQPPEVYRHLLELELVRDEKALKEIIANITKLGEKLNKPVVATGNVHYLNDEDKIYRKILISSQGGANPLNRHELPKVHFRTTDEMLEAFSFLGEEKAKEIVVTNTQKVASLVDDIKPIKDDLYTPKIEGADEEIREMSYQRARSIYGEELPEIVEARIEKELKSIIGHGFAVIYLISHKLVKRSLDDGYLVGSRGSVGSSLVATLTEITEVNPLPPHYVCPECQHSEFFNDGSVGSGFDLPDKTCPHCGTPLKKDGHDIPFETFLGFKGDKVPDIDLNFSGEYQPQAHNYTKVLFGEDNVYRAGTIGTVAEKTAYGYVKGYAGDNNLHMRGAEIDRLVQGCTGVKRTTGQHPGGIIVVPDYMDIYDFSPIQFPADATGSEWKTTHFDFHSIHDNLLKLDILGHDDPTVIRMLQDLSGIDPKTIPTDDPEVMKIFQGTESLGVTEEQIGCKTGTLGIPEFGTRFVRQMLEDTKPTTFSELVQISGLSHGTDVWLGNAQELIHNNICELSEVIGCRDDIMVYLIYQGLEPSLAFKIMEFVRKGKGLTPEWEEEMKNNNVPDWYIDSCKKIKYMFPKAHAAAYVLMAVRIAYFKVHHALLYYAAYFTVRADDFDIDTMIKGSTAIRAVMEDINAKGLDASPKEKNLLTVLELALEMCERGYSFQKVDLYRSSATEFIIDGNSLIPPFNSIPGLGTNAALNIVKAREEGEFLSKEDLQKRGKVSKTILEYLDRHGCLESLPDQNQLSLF
Chain of Ubiquitin carboxyl-terminal hydrolase 2 (Homo sapiens) (O75604 whole entry, looked up): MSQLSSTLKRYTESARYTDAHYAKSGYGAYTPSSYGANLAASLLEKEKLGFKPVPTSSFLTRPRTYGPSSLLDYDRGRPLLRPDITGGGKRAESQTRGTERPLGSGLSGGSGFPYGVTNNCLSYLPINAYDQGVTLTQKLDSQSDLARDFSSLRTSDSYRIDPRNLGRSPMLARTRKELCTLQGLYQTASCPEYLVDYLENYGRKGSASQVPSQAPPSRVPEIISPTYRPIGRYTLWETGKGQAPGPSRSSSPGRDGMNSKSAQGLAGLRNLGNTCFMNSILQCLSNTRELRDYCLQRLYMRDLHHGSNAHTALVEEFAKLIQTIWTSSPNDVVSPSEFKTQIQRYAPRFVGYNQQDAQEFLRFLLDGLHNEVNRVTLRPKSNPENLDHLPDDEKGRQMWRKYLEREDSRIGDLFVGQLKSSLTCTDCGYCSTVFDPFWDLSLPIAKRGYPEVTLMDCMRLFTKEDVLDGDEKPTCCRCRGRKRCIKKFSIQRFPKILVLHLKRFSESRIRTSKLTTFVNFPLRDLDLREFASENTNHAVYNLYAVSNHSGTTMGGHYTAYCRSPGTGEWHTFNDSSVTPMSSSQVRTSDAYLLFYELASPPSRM
Chain of ATP-dependent DNA helicase Q1 (Homo sapiens) (P46063 whole entry, looked up): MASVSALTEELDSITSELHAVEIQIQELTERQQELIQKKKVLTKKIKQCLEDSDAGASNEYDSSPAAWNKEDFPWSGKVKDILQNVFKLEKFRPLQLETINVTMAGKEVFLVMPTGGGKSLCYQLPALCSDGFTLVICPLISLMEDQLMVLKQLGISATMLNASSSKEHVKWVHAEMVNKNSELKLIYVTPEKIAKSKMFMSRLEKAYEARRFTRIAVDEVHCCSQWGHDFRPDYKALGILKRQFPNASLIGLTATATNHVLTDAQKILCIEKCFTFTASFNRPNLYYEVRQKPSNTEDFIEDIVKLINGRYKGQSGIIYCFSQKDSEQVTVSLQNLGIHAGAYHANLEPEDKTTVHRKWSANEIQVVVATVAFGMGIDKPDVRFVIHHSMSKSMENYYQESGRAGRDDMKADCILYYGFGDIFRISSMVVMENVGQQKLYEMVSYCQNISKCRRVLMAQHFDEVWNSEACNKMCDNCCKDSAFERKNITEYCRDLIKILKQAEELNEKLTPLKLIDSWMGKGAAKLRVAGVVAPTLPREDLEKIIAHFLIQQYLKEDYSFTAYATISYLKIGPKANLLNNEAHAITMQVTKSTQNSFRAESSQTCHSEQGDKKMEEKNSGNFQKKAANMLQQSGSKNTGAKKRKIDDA

On to `c1ccc2c(c1)CCCC2C1=NCCN1` (stereo unspecified), for which the Potency result in test [1], in [5], in [6], in test [7], in [8] and in [10] was “inactive” throughout. Moreover, the Potency entry in [12], in test [15] and in [16] was “inactive” in each case. Moreover, the result in test [2], in test [3], in test [4], in test [9], in test [11] and in test [13] was inactive. Moreover, the call in [14] and in [17] was inactive.

`Cc1ccc(S(=O)(=O)NC(=O)NN2CCCCCC2)cc1`: the Potency result in test [1], in [18], in test [5], in test [6], in [7] and in [8] was “inactive” each time. Also, the Potency result in test [10], in test [12], in test [15] and in [16] was “inactive” in each case. In addition, the compound was called inactive in [2], in test [3], in [4], in test [9], in test [11] and in [13]. Also, the compound was classed as inactive in [17].

Consider `O=C(O)CP(=O)(O)O`, for which the Potency entry in test [1], in test [19], in test [5], in test [6], in test [7] and in [8] was “inactive” each time. The Potency entry in [12] and in test [16] was “inactive” throughout. The compound was called inactive in test [2], in [3], in [4], in test [9], in [11] and in test [13]. Besides, the call in test [14] and in [17] was inactive.

`C(=C\c1ccccc1)/CN1CCN(C(c2ccccc2)c2ccccc2)CC1`: the Potency in test [1] was 11.2 µM (active). The compound was called inactive in test [3], in test [4], in [9], in test [11], in test [13] and in test [17]. The Potency entry in [19], in test [18], in [5], in test [6], in test [7] and in test [10] was “inactive” in each case. For the same compound, the Potency entry in test [12], in [15] and in [16] was “inactive” in each case.

Take `O=C(O)CCCCCCCC(=O)O`: the Potency result in [1], in test [19], in [18], in test [5], in [6] and in [7] was “inactive” each time. Further, the Potency entry in [8], in test [10], in [12], in [15] and in [16] was “inactive” in each case. The compound was called inactive in test [3], in test [4], in [9], in [11], in test [13] and in test [17].

`C[C@]12CCC(=O)C=C1CC[C@@H]1[C@@H]2C(=O)C[C@@]2(C)[C@H]1CC[C@]2(O)C(=O)CO`: the Potency result in test [1], in test [19], in [18], in test [5], in test [6] and in test [7] was “inactive” in each case. The Potency entry in [8], in test [10], in [15] and in [16] was “inactive” throughout. Moreover, the outcome in [3], in test [4], in test [9], in [11], in [13] and in test [14] was inactive. In addition, the compound was classed as inactive in test [17].

Consider `CN(C)C(=O)Oc1ccc[n+](C)c1`, for which the Potency entry in test [1], in test [19], in test [18], in test [5], in [6] and in [7] was “inactive” in each case. The Potency entry in test [8], in [10], in [12], in test [15] and in test [16] was “inactive” each time. Further, the result in test [3], in [4], in [9], in [11], in test [13] and in [14] was inactive. Besides, the result in test [17] was inactive.

With `CC(C)[N+](C)(CCOC(=O)C1c2ccccc2Oc2ccccc21)C(C)C`, the values for the Potency in test [1], in test [15] and in [16] were 7.08 µM (active), 3.29 µM (active) and 4.65 µM (active), respectively. Moreover, the compound was called inactive in [3], in [4], in [9], in test [11], in test [13] and in test [14]. Also, the result in test [17] was inactive. For the same compound, the Potency result in test [19], in test [18], in [5], in test [6], in test [7] and in [8] was “inactive” each time. For the same compound, the Potency result in [10] and in test [12] was “inactive” in each case.
